Rows were chosen to be rich in hits. Some 1.5% of all compounds tested hit in one or more screens of this group.
TcdB GH inh = TcdB glycohydrolase inhibition; P18177; 350,000 tested, 0.24% active; TcdB glycohydrolase enzymatic assay, plate reader; AID 652162; inhibition, % at 9.99 µM; in the data active = inhibition above about 10%
Target sequence (P18177 whole entry, looked up): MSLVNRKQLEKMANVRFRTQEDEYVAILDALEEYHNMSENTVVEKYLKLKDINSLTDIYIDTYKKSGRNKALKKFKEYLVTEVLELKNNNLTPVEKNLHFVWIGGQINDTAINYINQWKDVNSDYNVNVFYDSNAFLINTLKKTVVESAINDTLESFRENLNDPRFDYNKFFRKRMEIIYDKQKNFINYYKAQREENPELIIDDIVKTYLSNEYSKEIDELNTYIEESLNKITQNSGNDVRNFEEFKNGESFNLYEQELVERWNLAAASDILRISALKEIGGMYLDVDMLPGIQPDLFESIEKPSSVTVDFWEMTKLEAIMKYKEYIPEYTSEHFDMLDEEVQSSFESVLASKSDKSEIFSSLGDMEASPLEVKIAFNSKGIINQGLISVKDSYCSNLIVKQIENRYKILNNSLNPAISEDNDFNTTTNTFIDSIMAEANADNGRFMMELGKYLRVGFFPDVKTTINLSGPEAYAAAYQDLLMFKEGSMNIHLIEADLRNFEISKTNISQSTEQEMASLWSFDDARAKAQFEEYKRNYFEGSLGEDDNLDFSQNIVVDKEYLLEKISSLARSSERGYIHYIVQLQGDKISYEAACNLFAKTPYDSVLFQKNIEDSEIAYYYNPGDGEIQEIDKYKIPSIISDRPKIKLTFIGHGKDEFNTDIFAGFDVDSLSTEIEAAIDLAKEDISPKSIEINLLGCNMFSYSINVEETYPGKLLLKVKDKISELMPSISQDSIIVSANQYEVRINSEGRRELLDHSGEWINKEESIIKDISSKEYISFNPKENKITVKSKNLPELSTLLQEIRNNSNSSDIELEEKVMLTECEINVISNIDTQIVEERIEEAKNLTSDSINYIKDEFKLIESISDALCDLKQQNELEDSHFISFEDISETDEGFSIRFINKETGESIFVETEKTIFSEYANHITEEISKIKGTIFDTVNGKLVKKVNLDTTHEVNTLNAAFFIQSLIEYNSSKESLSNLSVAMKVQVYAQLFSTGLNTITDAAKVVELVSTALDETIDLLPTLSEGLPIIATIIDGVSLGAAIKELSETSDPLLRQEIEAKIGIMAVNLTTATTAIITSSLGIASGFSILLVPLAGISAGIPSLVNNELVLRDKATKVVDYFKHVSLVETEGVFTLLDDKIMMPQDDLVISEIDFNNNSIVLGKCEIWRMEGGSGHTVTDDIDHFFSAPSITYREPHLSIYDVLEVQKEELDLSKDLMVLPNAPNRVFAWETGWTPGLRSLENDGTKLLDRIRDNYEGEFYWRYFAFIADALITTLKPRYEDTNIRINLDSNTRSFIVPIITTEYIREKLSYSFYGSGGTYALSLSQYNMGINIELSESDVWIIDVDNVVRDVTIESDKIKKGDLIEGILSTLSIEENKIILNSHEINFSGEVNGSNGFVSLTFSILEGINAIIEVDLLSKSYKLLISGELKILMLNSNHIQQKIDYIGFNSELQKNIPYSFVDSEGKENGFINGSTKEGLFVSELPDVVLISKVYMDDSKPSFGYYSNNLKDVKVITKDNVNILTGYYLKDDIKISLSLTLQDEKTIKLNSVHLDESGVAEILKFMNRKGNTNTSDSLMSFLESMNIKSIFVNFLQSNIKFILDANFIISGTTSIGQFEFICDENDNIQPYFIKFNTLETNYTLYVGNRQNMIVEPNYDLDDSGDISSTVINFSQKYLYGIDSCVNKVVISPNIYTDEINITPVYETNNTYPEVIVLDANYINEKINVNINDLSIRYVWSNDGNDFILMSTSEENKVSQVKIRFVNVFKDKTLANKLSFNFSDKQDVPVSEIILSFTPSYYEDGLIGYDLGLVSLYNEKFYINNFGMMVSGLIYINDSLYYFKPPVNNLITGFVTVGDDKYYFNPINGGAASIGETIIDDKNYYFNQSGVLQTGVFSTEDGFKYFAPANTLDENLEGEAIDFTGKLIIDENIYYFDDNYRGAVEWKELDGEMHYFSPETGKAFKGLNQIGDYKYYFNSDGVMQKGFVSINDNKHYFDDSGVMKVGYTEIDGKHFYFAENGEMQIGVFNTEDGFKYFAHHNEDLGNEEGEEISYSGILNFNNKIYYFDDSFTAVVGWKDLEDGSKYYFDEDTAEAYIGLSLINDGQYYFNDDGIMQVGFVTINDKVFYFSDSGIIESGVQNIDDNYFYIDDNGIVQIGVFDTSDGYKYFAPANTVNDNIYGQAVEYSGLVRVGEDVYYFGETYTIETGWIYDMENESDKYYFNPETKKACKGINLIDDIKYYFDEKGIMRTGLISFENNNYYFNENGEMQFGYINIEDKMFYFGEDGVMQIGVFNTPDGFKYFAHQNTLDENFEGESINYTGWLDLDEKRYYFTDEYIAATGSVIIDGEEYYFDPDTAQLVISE
VHR inh abs = DUSP3 (human) phosphatase inhibition | P51452 | inhibition, % at 13.3 µM | recombinant VHR phosphatase, pNPP absorbance | 290,000 tested, 0.52% active; in the data active = inhibition above about 50%
SSB-PriA inh = inhibitors of Klebsiella pneumoniae PriA binding to SSB C-terminal tail; AlphaScreen SSBct-PriA binding, biotinylated peptide; inhibition, % at 33 µM; 430,000 tested, 0.6% active; AID 1272365; in the data active = inhibition mostly above about 37%, no sharp cut-off; inactive = mostly below about 20%
PrPC surface inh = inhibitors of human cell surface prion protein PrPC | TR-FRET read-out | inhibition, % at 13.8 µM | P04156 | 370,000 tested, 0.43% active; in the data active = inhibition above about 24%
CCHF vOTU inh = CCHFV vOTU protease inhibition | Pep-AMC fluorescence | 370,000 tested, 0.55% active | AID 651958 | inhibition, % at 11.5 µM; in the data active = inhibition above about 30%
BH1578 lux ind = inducers of Vibrio cholerae quorum light production without autoinducers; V. cholerae BH1578 lux reporter, luminescence, 6 h; activation, % at 18.7 µM; 350,000 tested, 0.16% active; in the data active = activation mostly above about 9.7%, no sharp cut-off
A number is an active result; 0 = inactive; - = not tested or not shown; + = active, no number; ! = repeats disagree.

SMILES | TcdB GH inh | VHR inh abs | SSB-PriA inh | PrPC surface inh | CCHF vOTU inh | BH1578 lux ind
O=C(O)c1cnc(NCC2CCCO2)nc1-c1ccccc1 (stereo not drawn) | - | - | 0 | - | - | -
COc1ccc(C2NC(=O)NC(C)=C2C(=O)OC2CCC(C)CC2)cc1 (stereo not drawn) | 0 | 0 | 0 | 0 | 0 | 0
CCc1c(C)nc(SCC(=O)Nc2cccc(Br)c2)[nH]c1=O | - | 0 | 0 | 0 | 0 | 0
COc1cccc(CNC(=O)C2CCCN(c3nc4ccccc4o3)C2)c1 (stereo not drawn) | 0 | 0 | 0 | 0 | 0 | 0
N#Cc1c(N2CCCC2)nc(N)c2c(N)nc(N3CCCC3)cc12 | - | 0 | 0 | 0 | 71.6 | 0
CCOC(=O)c1ccc(-n2c(CCC(=O)O)ccc2-c2ccc(F)cc2)cc1 | 17 | 0 | 0 | 0 | 0 | 0
O=C(CSc1ccc(-c2ccccn2)nn1)Nc1cccc([N+](=O)[O-])c1 | - | - | 48 | - | - | -
O=C(Cc1ccccc1)Nc1ccc(Nc2ccc(-n3cccn3)nn2)cc1 | - | - | 52.0 | - | - | -
O=C(CCSc1ccccc1)Nc1nnc(-c2ccc(Br)cc2)o1 | - | - | 0 | - | - | -
Cc1ccc(N2CC(c3nc(-c4ccc5c(c4)OCO5)no3)CC2=O)cc1F (stereo not drawn) | - | - | 0 | - | - | -
C=CS(=O)(=O)c1ccc(Oc2ccc(S(=O)(=O)C=C)cc2)cc1 | 0 | 0 | 0 | 64 | 0 | 0
CNC(=S)NNC(=O)c1ccccn1 | - | - | 152 | - | - | -
CSc1cccc(C(=O)Nc2nc(-c3ccc([N+](=O)[O-])cc3)cs2)c1 | - | - | 0 | - | - | -
COc1ccc(C(=O)NCC(C)(O)c2ccco2)cc1F (stereo not drawn) | - | - | 0 | - | - | -
CCCCC(NC(=O)CCc1c(C)c2cc3c4c(oc3c(C)c2oc1=O)CCCC4)C(=O)O (stereo not drawn) | 0 | 58 | 0 | 0 | 0 | 0
CCN(CC)S(=O)(=O)c1ccc(N=Nc2c(C)[nH]n(C(N)=S)c2=O)cc1 | - | 0 | 0 | 0 | 31 | 0
CC[C@@H](C(=O)NCCOC)n1cccc(-c2nc(C3CC3)no2)c1=O | - | - | 0 | - | - | -
CCc1c(C)nc(SCC(=O)Nc2ccc(Br)cc2)[nH]c1=O | 0 | 0 | 101 | 0 | 0 | 0
Cn1nc2c(c1NC(=O)/C=C/c1ccccc1)CCC2 | - | - | 0 | - | - | -
CCCn1c(SCC(=O)NC(C)(C)C)nnc1-c1ccco1 | 0 | 53.0 | 0 | 0 | 0 | 0
N#Cc1nc(Cc2ccccc2)oc1N1CCC(C(N)=O)CC1 | - | 0 | 0 | 0 | 0 | 0
Clc1ccc2nc(N3CCNCC3)nc(-c3ccccc3)c2c1 | - | 51.7 | 0 | 0 | 0 | 0
CO[C@@H](CNS(=O)(=O)c1ccccc1Br)c1ccsc1 | - | - | 0 | - | - | -
O=C(C[C@H]1C[C@@H]2c3cc(NC(=O)c4ccc5c(c4)OCO5)ccc3O[C@@H]2[C@@H](CO)O1)NCc1cccc(F)c1 | 20 | - | - | - | - | -
Nc1ncnc2c1ncn2[C@@H]1O[C@H](COP(=O)(O)O)[C@@H](O)[C@H]1O | 0 | 0 | 0 | 0 | 0 | 0
SMILES | TcdB GH inh | VHR inh abs | SSB-PriA inh | PrPC surface inh | CCHF vOTU inh | BH1578 lux ind
CCCCCCC/C=N/Nc1nnc(Cc2ccccc2)c(=O)[nH]1 | 0 | 53 | - | 0 | 0 | 0
O=C(O)CC1SC(=NN=Cc2ccc(-c3ccccc3[N+](=O)[O-])o2)NC1=O (stereo not drawn) | - | - | 0 | - | - | -
CC(C)C(C(=O)O)N1C(=O)/C(=C/C=C/c2ccco2)SC1=S (stereo not drawn) | - | 52 | 0 | - | - | 0
CC(=NO)C1CCC2C3CCC4=CC(=NO)CCC4(C)C3C(O)CC12C (stereo not drawn) | 0 | - | 0 | 0 | 0 | 17
O=c1[nH]c(=O)n(C2CCCCCC2)c(O)c1C=NC1CCN(Cc2ccccc2)CC1 | - | 0 | 0 | 0 | 0 | 38
O=C1N(Cc2cccnc2)c2ccccc2S(=O)(=O)N1c1cc(F)ccc1F | - | - | 0 | - | - | -
Clc1nc2c(Cl)ccc(Cl)c2s1 | - | - | 0 | - | - | -
O=C1NC(=NN=Cc2cccnc2)SC1Cc1ccc(SC(F)F)cc1 (stereo not drawn) | - | - | 0 | - | - | -
CC(C)(C)Nc1nc(N2CCCC2)nc(N2CCCC2)n1 | - | 0 | 0 | 0 | 0 | 16.7
Nc1ccc2nc(-c3ccccc3)[nH]c2c1 | - | 0 | 0 | 0 | 0 | 0
O=C(O)C1CCC(CNCc2ccccc2Cl)CC1 (stereo not drawn) | 0 | 51.9 | 0 | 0 | 0 | 0
CCc1c(C)nc2ccc(Br)cc2c1SCCC#N | 0 | 0 | 0 | 47.1 | 0 | 0
Cc1ccc(NC(=O)c2ccccc2NC(=O)C2COc3ccccc3O2)c(C(=O)c2ccccc2)c1 (stereo not drawn) | - | - | 61.0 | - | - | -
O=C1c2ccccc2C(=O)N1CC1c2ccccc2CCN1C(=O)C1CCCCC1 (stereo not drawn) | - | 0 | 0 | 0 | 0 | 0
CSc1ccccc1-c1nnc(NC(=O)C2COc3ccccc3O2)o1 (stereo not drawn) | - | - | 0 | - | - | -
O=C1c2cccnc2C(=O)N1CO | - | 0 | 0 | 0 | 0 | 0
Cc1cc(=O)[nH]c(NN=Cc2ccccn2)n1 | - | - | 83.3 | - | - | -
CC(=O)Nc1ccc(S(=O)(=O)Nc2ccc(N3CCOCC3)cc2)cc1 | - | 0 | 0 | 0 | 0 | 0
O=C(O)c1cc(N/N=C/c2ccc(N3CCOCC3)s2)ccc1Cl | 0 | 0 | - | 0 | 31 | 0
Cc1nc(Nc2ccc(NC(=O)COc3ccc(-n4cccn4)nn3)cc2)cc(N(C)C)n1 | - | - | 0 | - | - | -
COc1ccc(CNC(=O)C2CCCN(c3nc4ccccc4o3)C2)c(OC)c1 (stereo not drawn) | 0 | 52.6 | 0 | - | - | 0
O=C(NCCC(O)c1cccs1)c1c(F)cccc1Cl (stereo not drawn) | - | - | 0 | - | - | -
O=C(NC(Nc1ncccn1)C(Cl)(Cl)Cl)c1ccccc1 (stereo not drawn) | - | - | 0 | - | - | -
CC(=O)N/C(=C\c1ccccc1)C(=O)Nc1ccc(O)cc1 | 13 | 0 | 0 | 0 | 0 | 0
O=C(c1ccco1)N1CCN(CCCCN2C(=O)c3ccccc3C2=O)CC1 | 0 | 0 | 0 | 0 | 0 | 0
SMILES | TcdB GH inh | VHR inh abs | SSB-PriA inh | PrPC surface inh | CCHF vOTU inh | BH1578 lux ind
Cc1oc(-c2ccccc2F)nc1CS(=O)(=O)CC(=O)NCCCc1ccccc1 | 0 | 0 | 0 | 0 | 0 | 0
c1ccc(-c2nc3ccc(Cc4ccc5nc(-c6ccccn6)[nH]c5c4)cc3[nH]2)nc1 | - | - | 88.0 | - | - | -
CCn1c(COc2cccc(C)c2)nnc1SCC(=O)Nc1cccc(C(=O)O)c1 | - | 0 | 0 | 0 | 0 | 0
Cc1ccc(C(=O)N2CCN=C2SCc2ccccc2Cl)cc1 | - | - | 0 | - | - | -
CCc1ccccc1N1C(=O)N(CC(=O)c2ccc(Br)s2)c2ccccc2S1(=O)=O | - | - | 0 | - | - | -
Cc1csc(NC(=O)CCc2csc(NC(=O)Nc3ccccc3)n2)n1 | - | - | 0 | - | - | -
O=S(=O)(NC1CCCCC1N1CCC(O)CC1)c1ccccc1 (stereo not drawn) | 0 | 58 | 0 | 0 | 0 | 0
Cc1nc(-c2ccccc2F)sc1CNC(=O)CCn1cnc2ccccc2c1=O | - | - | 0 | - | - | -
N#C/C(N=Nc1ccccc1O)=N\Nc1ccccc1O | 0 | - | + | 0 | 0 | 0
